Compound activity: PubChem BioAssay, several laboratories
A selection: hits, their analogues and other compounds. The true share with any hit is near 1.1%.
S1P3 antag: S1P3 receptor antagonists, primary screen, cell-based | Sphingosine 1-phosphate receptor 3 (Homo sapiens), Q99500 | CHO S1P3 NFAT-BLA reporter, FRET fluorescence, antagonist mode | inhibition, % at 4.98 µM | 170,000 tested, 0.27% active | AID 485, 2006;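 active = inhibition above the plate cutoff, the mean inhibition of test wells on that plate plus 3 SD, cut at about 28% in these data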;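 also: cells challenged with S1P at its EC80 of 0.8 µM; blue over green emission ratio from cleaved BLA substrate after 4 h stimulation; 0% = S1P-stimulated wells and 100% = unstimulated DMSO-only wells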
Redox H2O2 prof: compounds producing H2O2 with reducing agent – biochemical, NIH compound library profiling, artefact control for MLSCN library redox annotation, primary screen. AID 878, 2007. DTT-dependent redox cycling H2O2, phenol red/HRP absorbance; 100% = 100 µM peroxide control, 0% = buffer. 200,000 tested, 0.03% active. activation, % at 10 µM;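 active = activation of at least 50% relative to the plate's high and low controls in the primary single-dose screen; inactive = activation below 50%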;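 also: compound incubated with DTT at 0.8 mM final as the reducing agent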
S1P4 antag: S1P4 receptor antagonists, primary screen, cell-based. Sphingosine 1-phosphate receptor 4 (Homo sapiens), O95977. AID 1510, 2009. 220,000 tested, 0.26% active. S1P4-expressing cells, antagonist mode, reporter read-out. inhibition, % at 4.98 µM; in the data active = inhibition above about 29%;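 also: 0% = wells stimulated with agonist and 100% = vehicle wells without agonist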
S1P4 ag: S1P4 receptor agonists, primary screen, cell-based. 220,000 tested, 0.35% active. S1P4-expressing cell line, agonist reporter assay. activation, % at 4.98 µM; in the data active = activation above about 11%;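 also: 0% = DMSO vehicle and 100% = reference agonist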
UBC9 SUMO inh: inhibitors of in vitro SUMOylation cascade, primary screen, biochemical, HTRF, uHTS. SUMO-conjugating enzyme UBC9 (Homo sapiens), P63279. HTRF SUMOylation assay, SAE1/SAE2 + UBC9. inhibition, % at 35 µM. 290,000 tested, 0.36% active. AID 2006, 2009; in the data active = inhibition above about 50%, passing the limit was not always enough; inconclusive = no clear call, values can overlap the other calls
p97 inhibitor: inhibitors of human p97 ATPase, primary screen, biochemical | Transitional endoplasmic reticulum ATPase (Homo sapiens), P55072 | recombinant p97 ATPase, Kinase-Glo ATP luminescence, 3 h | inhibition, % at 8 µM | 220,000 tested, 0.42% active | AID 1481, 2009; in the data active = inhibition above about 15%;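 also: 0% = DMSO vehicle and 100% = wells lacking enzyme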
An asterisk follows results filed as active; ? = inconclusive; · = not tested or not shown.

SMILES	S1P3 antag	Redox H2O2 prof	S1P4 antag	S1P4 ag	UBC9 SUMO inh	p97 inhibitor
CCCOc1ccc(/C=C/C(=O)Nc2ccc([N+](=O)[O-])cc2C)cc1	·	2.7	-18.5	-2.5	7.5	-1.8
COc1ccc(-c2cc3nc(-c4ccccc4)cc(N4CCC5(CC4)OCCO5)n3n2)cc1	54.3*	1.6	-38.6	0.9	15.0	-6.3
CCN(CC)c1ccc(/C=N/NC(=O)CNC(=O)C2COc3ccccc3O2)c(O)c1 (configuration not stated)	·	·	·	·	50.8*	·
O=C(Nc1ccc(Cl)cc1Cl)C1CCC(=O)N1Cc1ccccc1Cl (configuration not stated)	·	1.7	-7.3	1.1	-21.7	-1.6
Cc1ccc2c(SCC(=O)NCc3ccco3)nc(-c3ccc(F)cc3)nc2c1	-6.2	1.6	11.6	-0.5	59.0*	1.0
Cc1noc(/C=C/N(C)C)c1S(=O)(=O)N1CCCC(C(=O)Nc2ccc(F)cc2F)C1 (configuration not stated)	·	·	·	·	16.8	·
Cc1cc(C)c(S(C)(=O)=O)c(NN)n1	-2.6	-0.8	-1.9	1.5	22.4	1.8
CCCCC1C(=O)CC[C@H]2[C@@H]1CC(=O)[C@@H]2C/C=C\CCCC(=O)O (some centres not stated)	-3.7	-0.2	-16.9	1.1	1.8	1.4
CCn1c(SCC(=O)NC2CCCC2)nnc1-c1cccnc1	·	·	·	·	-6.8	·
COc1cc(C2C=C(c3cccs3)Nc3ncnn32)cc(OC)c1OC (configuration not stated)	-0.4	-1.1	4.2	2.2	53.2*	3.4
COc1ccc(C(=O)Nc2ccc3oc(-c4cccc(Cl)c4)cc(=O)c3c2O)cc1	·	·	·	·	-8.4	·
C=CCn1c(N)c(C(=O)Nc2ccccc2)c2nc3ccccc3nc21	·	0.3	7.5	3.5	90.9*	9.3
Cc1cccc(Nc2ccc3nonc3c2[N+](=O)[O-])c1C	·	·	·	·	7.9	·
COc1ccccc1NC(=O)c1sc2ncn(CC(=O)Nc3ccccc3)c(=O)c2c1C	·	·	·	·	51.2*	·
CCOC(=O)N1CCC(N2Cc3cccc(C(=O)Nc4ccc(F)cc4)c3C2=O)CC1	·	0.8	7.3	-0.9	16.0	3.6
O=C(N/N=C/c1ccc([N+](=O)[O-])o1)c1cc(-c2ccc(-c3ccccc3)cc2)nc2ccccc12	-1.6	-0.5	-3.3	1.5	61.5*	7.2
COc1ccc(CN2CCN(CC(O)Cn3c4ccccc4c4ccccc43)CC2)cc1 (configuration not stated)	-1.9	0.4	-4.3	0.5	2.6	1.9
COc1cc(/C=C2/C(=O)NN(c3ccc(C)c(Cl)c3)C2=O)cc([N+](=O)[O-])c1O	·	·	·	·	-10.2	·
CC(Nc1ccc(Br)cn1)c1cc(Cl)ccc1O (configuration not stated)	67.0*	-0.1	8.4	2.7	-25.7	-6.9
COc1ccc(CCN2C(=O)C3CC(C)=C(C)CC3C2=O)cc1OC (configuration not stated)	·	-1.0	-5.2	1.8	-7.8	-5.9
COc1cccc(CC(=O)Nc2ccc(S(=O)(=O)Nc3nc(C)cc(C)n3)cc2)c1	-10.4	-0.1	-7.6	-1.6	0.3	4.5
Cc1ccc(C)c(OCC(=O)Nc2nonc2NC(=O)COc2cc(C)ccc2C)c1	3.9	1.6	-9.0	-1.0	56.7*	0.2
CCOc1ccccc1Nc1ncnc2c1cnn2-c1ccccc1	112.8*	·	·	·	-1.2	·
CC1Cc2ccccc2N1C(=O)C1CCCN(S(=O)(=O)c2cccc3cccnc23)C1 (configuration not stated)	81.7*	-0.9	-17.8	-0.5	21.3	-5.7
Cc1ccccc1C(=O)Nc1ccnn1C1CCN(C(=O)c2cnsn2)CC1	·	·	·	·	-1.9	·
CC[C@@]1(O)C(=O)OCc2c1cc1n(c2=O)Cc2cc3c(N)cccc3nc2-1	·	·	·	·	94.6*	·
O=C(CC1S/C(=N/N=C/C=C/c2ccccc2)NC1=O)Nc1ccc(Cl)c(Cl)c1 (configuration not stated)	-12.4	0.5	-8.8	0.4	67.9*	-0.6
COc1ccc(-c2noc(-c3ccc(Br)o3)n2)cc1OC	-8.1	-0.2	-13.3	-1.1	-8.4	-4.4
